Assay outcomes from PubChem BioAssay.
HADH2 inh = qHTS Assay for Inhibitors of HADH2 (Hydroxyacyl-Coenzyme A Dehydrogenase, Type II). hit rate 3.4% among 73,000. Potency, µM (highest dose often 57.1 µM), inactives show top-dose activity change, negative = inhibition, most hits filed as inhibitors. recombinant HADH2, NADH fluorescence, beta-hydroxybutyryl-CoA. 3-hydroxyacyl-CoA dehydrogenase type-2 (Homo sapiens), Q99714. AID 886, 2007; note: nearly all actives have a fitted effect of over 60% in size
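Activity measured as NADH fluorescence gain (360/450 nm), taken as the change between first and last reads of a 4-min kinetic run. Conditions: pH 9.0 Tris buffer, 20 nM E. coli-expressed His-tagged enzyme, 1 mM NAD+, 90 uM beta-hydroxybutyryl-CoA; 15-min compound preincubation.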
HSD17B inhib = qHTS Assay for Inhibitors of HSD17B4, hydroxysteroid (17-beta) dehydrogenase 4. Potency, µM (doses to about 57.1 µM), without a hit: top-dose activity change, negative = inhibition, actives largely listed as inhibitors. 3-hydroxyacyl-CoA dehydrogenase type-2 (Homo sapiens), Q99714. recombinant HSD17B10, NADH fluorescence kinetic. hit rate 7.6% among 75,000. AID 893, 2007;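 note: the protocol describes HADH2 (HSD17B10) and not the HSD17B4 of the title; nearly all actives have a fitted effect of over 70% in size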
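20 nM HADH2, pH 9.0 Tris/Tween; cpd preinc 15 min RT; start w/ 1 mM NAD+ + 90 uM b-hydroxybutyryl-CoA; kinetic fluor ex360/em450 q30s x 4 min; delta last-first.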
ALOX15 inhib = qHTS Assay for Inhibitors of 15-hLO (15-human lipoxygenase). purified 15hLO-1, xylenol orange hydroperoxide absorbance. Potency, µM (top dose mostly 57.1 µM), for inactives: at the highest dose activity change, negative = inhibition, most hits filed as inhibitors. hit rate 1.4% among 74,000. AID 887, 2007; note: nearly all actives have a fitted effect of over 55% in size
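Hydroperoxide formed from arachidonic acid (50 uM) by purified human 15hLO-1 (40 nM) oxidizes ferrous iron, and the ferric-xylenol orange complex is read at 573 versus 405 nm. Compounds were preincubated 15 min; reaction ran 6 min at room temperature.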
ERK AVP block = qHTS Assay for Inhibitors of the ERK Signaling Pathway using a Homogeneous Screening Assay. HEK293-V1b, vasopressin-stimulated pERK AlphaScreen. Potency, µM (series often up to 57.5 µM), inactives show at the highest dose activity, negative = inhibition, most hits filed as inhibitors. hit rate 0.99% among 72,000; note: nearly all actives have a fitted effect of over 55% in size
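HEK293 cells stably expressing V1b receptor, seeded overnight in 1% FBS, were treated with compounds for 30 min at 37C, then stimulated 5 min with 25 nM vasopressin; phospho-ERK read by AlphaScreen SureFire after lysis.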
Luciferase inh = qHTS Assay for Inhibitors of Firefly Luciferase. Luciferin 4-monooxygenase (Photinus pyralis), P08659. purified firefly luciferase, luminescence, 8 min. Potency, µM (series often up to 57.1 µM), without a hit: at the highest dose activity change, negative = inhibition, hits mostly inhibitors. hit rate 2.2% among 72,000; note: nearly all actives have a fitted effect of over 40% in size
Target sequence (P08659 whole entry, looked up): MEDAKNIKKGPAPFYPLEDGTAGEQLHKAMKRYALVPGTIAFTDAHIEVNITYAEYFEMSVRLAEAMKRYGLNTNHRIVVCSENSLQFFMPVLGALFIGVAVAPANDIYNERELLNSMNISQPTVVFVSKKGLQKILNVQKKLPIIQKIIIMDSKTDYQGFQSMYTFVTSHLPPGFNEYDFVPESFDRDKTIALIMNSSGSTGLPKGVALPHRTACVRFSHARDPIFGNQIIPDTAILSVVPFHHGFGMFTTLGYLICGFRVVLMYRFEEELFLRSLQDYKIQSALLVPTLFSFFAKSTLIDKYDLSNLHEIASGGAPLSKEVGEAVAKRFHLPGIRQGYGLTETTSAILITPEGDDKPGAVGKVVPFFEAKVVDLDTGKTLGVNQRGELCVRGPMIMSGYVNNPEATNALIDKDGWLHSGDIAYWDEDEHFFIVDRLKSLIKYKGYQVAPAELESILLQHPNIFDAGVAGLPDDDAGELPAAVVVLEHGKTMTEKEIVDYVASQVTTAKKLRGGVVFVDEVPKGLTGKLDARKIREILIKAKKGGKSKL
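Here, luciferase activity is measured as luminescence following an 8 min room-temperature reaction at 10 uM ATP, pH 7.2. Every library sample is titrated.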
Bst PK mod = Pyruvate Kinase; Potency, µM; purified pyruvate kinase, luminescence ATP production; ribose 5-phosphate activator present at AC10; hit rate 1.2% among 51,000; in the data active = potency below about 11 µM; inconclusive = mostly about 12 µM to 25 µM;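 the screen sought inhibitors and activators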;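 note: scaled between full activation by ribose 5 phosphate and full inhibition by luteolin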
Starred values were filed as active, the others as inactive; i = inactive; ? = inconclusive; / = no result shown; [ ] = dose if it differs, or a comment. This is a sample that favours compounds with a hit; in the whole collection about 11% have one here. Unless noted, calls come from the whole dose curve; as a rule, active = well fitted curve in the direction sought with a large enough effect; inconclusive = small, poorly fitted or top-dose-only effect, or another doubt; inactive = no such curve, though single readings can be large; an effect the other way counts as inactive or inconclusive. Unless noted, % is set by controls: 0 for no effect and ±100 for the full control effect; potency is the fitted concentration of half-maximal effect.

SMILES	HADH2 inh	HSD17B inhib	ALOX15 inhib	ERK AVP block	Luciferase inh	Bst PK mod
O=C(Nc1ccc(SC(F)F)cc1)c1ccc2nccnc2c1	?	-6%	-16%	25µM*	?	/
O=c1c(-c2ccc(F)cc2)nc2cnc(N3CCOCC3)nc2n1C[C@H]1CCCO1	1%	?	12%	-5%	-1%[11.4 µM]	/
c1ccc2c(c1)CCCn1nnnc1-2	-3%	17%	9%	2%	0%	>57
CCc1cc(C(=O)Cc2cnn(-c3ccccc3)c2)c(O)cc1O	?	32µM*	?	?	1%	/
O=C(Nc1cccc(F)c1)N1CCC2(CC1)CCN(C(=O)c1csnn1)CC2	13%	0%	10%	1%	-1%[11.4 µM]	/
COC(=O)[C@@]1(Cc2ccc(F)cc2)[C@H]2c3cc(C(=O)N4CCCC4)n(CCc4c[nH]c5cc(F)ccc45)c3C[C@H]2CN1C(=O)c1ccccc1	-1%	18%	/	-3%	/	/
COc1ccc(-c2ocnc2C(=O)Nc2ccccc2N2CCCCC2)cc1	?	32µM*	-3%	29%	4%	>57
CN1C(=O)c2ccccc2N(C)C1c1ccc2c(c1)OCO2 (configuration not stated)	32µM*	25µM*	12%	6%	3%	/
CN(C)CC(C)(C)CNC(=O)c1ccc(Cc2nc3ccccc3[nH]2)cc1	-4%	-2%	3%	/	/	/
COc1cc2nc3c(c([Si](C)(C)C(C)(C)C)c2cc1OC)Cn1c-3cccc1=O	260%	2µM*	/	-17%	/	/
CC(C)c1nc2oc3c(NCC4CCCO4)ncnc3c2c2c1CCC2 (configuration not stated)	32µM*	32µM*	-12%	?	-1%	>57
O=c1c2ccccc2oc2cc(O)c([C@@H]3COC[C@@H](CO)[C@@H](O)[C@@H](O)[C@H]3O)c(O)c12	-28%	/	/	/	1%[11.4 µM]	/
COc1ccc(-c2cc3nc(C)cc(NCCO)n3n2)cc1	-29%	16µM*	-27%	-6%	?	?
Cc1ccc(C2NC(=O)NC3=C2CCc2ccccc23)cc1 (configuration not stated)	32µM*	32µM*	-25%	-18%	13µM*	?
O=C(O)c1ccccc1NCn1c(=S)sc2ccccc21	-20%[11.4 µM]	?	-16%[11.4 µM]	-1%[11.5 µM]	5%[11.4 µM]	/
CCc1c(C)n2nc(C)cc2[nH]c1=O	?	20µM*	-17%	10%	-1%	>57
COC(=O)C/C=C\[C@@H](C)[C@@H](/C=N\O[C@@H]1O[C@H](COC(C)=O)[C@H](OC(C)=O)[C@H](OC(C)=O)[C@H]1OC(C)=O)OC	3%[11.4 µM]	0%[11.4 µM]	5%[11.4 µM]	17%[11.5 µM]	0%[11.4 µM]	/
COc1ccc(CNC(=O)c2cc(-c3cccc(OC)c3)on2)cc1	1%	4%	-5%	-7%	-3%	/
O=c1[nH]c2ccccc2c2nc3ccccn3c12	3%	?	3%	-24%	?	4.3*
Cc1noc(C)c1-c1ccc2ncnc(Nc3ccc(F)cc3)c2c1	3%	1%	-6%	14%	1%[2.29 µM]	/
Cc1cc(=O)[nH]c2n[nH]c(-c3ccccc3)c12	?	25µM*	-3%	0%	-24%	/
COc1ccc(-c2nc3cnc(N4CCOCC4)nc3n(C[C@H]3CCCO3)c2=O)cc1	11%	?	3%	?	0%[11.4 µM]	/
O=c1cc(-c2ccccc2)oc2cc(O[C@@H]3O[C@H](CO)[C@@H](O)[C@H](O)[C@H]3O)c(O)c(O)c12	/	?	7%[25.6 µM]	-5%	/	/
C=CCn1c(/N=C/c2ccc(N(C)C)cc2)nc2ccccc21	-11%	-5%	5%	6%	4µM*	1.4*
N#CC(C#N)=c1ccc2c(c1)N1C3=C(CCCC3)CC3CCCCC31N=2 (configuration not stated)	15%	-4%	2%	2.5µM*	-1%	/
SMILES	HADH2 inh	HSD17B inhib	ALOX15 inhib	ERK AVP block	Luciferase inh	Bst PK mod
CC(C)C(=O)Nc1ccc(-c2nc3cccnc3o2)cc1	i	25µM*	3%	-18%	5µM*	/
COc1ccc(OC)c2c(C)cc(N3CCN(C(=O)c4ccc(F)cc4)CC3)nc12	-15%	25µM*	-29%	32µM*	-1%	/
CC(=O)Oc1ccc(N(C(C)=O)S(=O)(=O)c2cccs2)cc1	?	-4%	9%	-12%	-1%	>57
O=C(O)c1ccccc1C(=O)Nc1ccccc1	-1%	-3%	-3%	-9%	-2%	>57
COc1ccccc1-c1ccc(Nc2cccc(C(C)=O)c2)nn1	2%	2%	-10%	-2%	20µM*	>57
Cc1ccc(C2C(C#N)=C(N)Oc3c2sc2ccccc32)o1 (configuration not stated)	3.2µM*	?	?	-6%	-9%	/
O=C1CCCC2=C1C(c1ccco1)Nc1ccc3ccccc3c12 (configuration not stated)	32µM*	16µM*	?	-27%	-3%	/
N#Cc1cc2c(nc1SCC(=O)N1CCCCC1)CCCC2	6%	3%	9%	-10%	0%	/
COc1ccc(Oc2ncc3nc(-c4cccc(C#N)c4)c(=O)n(Cc4cccc(OC)c4)c3n2)cc1	0%	-20%	-3%	-7%	0%[11.4 µM]	/
CCc1c2c(nc3cccc(SC)c13)COC2	?	25µM*	/	?	/	/
CC(C)(C)c1csc(NC(=O)c2ccc(Cl)s2)n1	?	-27%	-29%	-15%	16µM*	i
COc1ccc(-c2nsc3c(N4CCN(C(=O)c5ccco5)CC4)ncnc23)cc1	4%	-26%	-5%	24%	0%	/
CCN1CCN(C(=O)c2cc3c(=O)oc4ccc(C)cc4c3s2)CC1	-1%	-2%	1%	11%	-1%	/
CCN(CC)S(=O)(=O)c1ccc(-c2nnc3sc4cccc(C)c4n23)cc1	25µM*	?	-13%	4%	3%	/
COc1ccc(NC(=O)C2CCC(=O)N2S(=O)(=O)c2ccc(C)cc2)c(OC)c1 (configuration not stated)	3%	6%	-2%	-7%	-1%	11*
COc1cccc(Nc2ncc3nc(-c4ccccc4)c(=O)n(C)c3n2)c1	-3%	-7%	-11%	-4%	1%[11.4 µM]	/
Oc1ccccc1-c1cc(-c2ccc3c(c2)OCCO3)n[nH]1	4%	-23%	13µM*	-7%	3.2µM*	1.9*
CC(Oc1ccc(Cl)cc1Cl)c1nc(-c2ccccn2)no1 (configuration not stated)	4%[11.4 µM]	-6%	-8%[11.4 µM]	23%	-7%	/
O=C(O)c1ccccc1C(=O)Nc1n[nH]c(=S)s1	3.2µM*	16µM*	?	25%	-8%	/
